GLP-1R agonist: agonists of human GLP-1 receptor; P43220; 0.007% of 380,000 active; Potency, µM (highest dose often 45.6 µM), for inactives: top-dose activation, hits mostly activators; HEK293 GLP-1R CRE-luciferase, luminescence, 4-6 h; cells express a hypersensitive GLP-1R form; AID 624172; also: % of control where 0% means no effect
Target sequence (P43220 whole entry, looked up): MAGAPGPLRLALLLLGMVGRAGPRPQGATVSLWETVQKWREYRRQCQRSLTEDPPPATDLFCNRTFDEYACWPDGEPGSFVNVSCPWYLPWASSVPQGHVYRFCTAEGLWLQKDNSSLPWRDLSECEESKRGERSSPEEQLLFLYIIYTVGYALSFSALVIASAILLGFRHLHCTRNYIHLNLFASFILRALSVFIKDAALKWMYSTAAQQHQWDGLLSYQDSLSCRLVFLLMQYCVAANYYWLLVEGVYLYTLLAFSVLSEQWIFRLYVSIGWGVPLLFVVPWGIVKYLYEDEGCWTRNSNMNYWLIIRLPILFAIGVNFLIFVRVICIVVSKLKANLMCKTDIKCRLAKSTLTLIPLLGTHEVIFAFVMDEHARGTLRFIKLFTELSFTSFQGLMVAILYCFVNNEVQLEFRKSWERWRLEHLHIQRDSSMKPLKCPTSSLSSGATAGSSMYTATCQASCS
GLP-1R inv ag: acts as inverse agonist at human GLP-1 receptor. Potency, µM (titrated, usually from 38.3 µM), inactives show at the top dose activity change, negative = inhibition, usual class: inhibitors. P43220. HEK293 GLP-1R CRE-luciferase, luminescence, 24 h; GLP-1R form is constitutively active. 1.6% of 410,000 active. AID 624417; also: % is scaled to controls: 0 for no effect and ±100 for the full control effect; nearly all actives have a fitted effect of over 55% in size
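Luminescence readout: a drop in cAMP-driven luciferase signal flags inverse agonism at a constitutively active GLP-1R stably expressed in HEK293. Compound exposure lasted 24 hr at 37 deg C, 5% CO2.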
HEK293 tox: cytotoxicity counter-screen for GLP-1 receptor inverse agonists; Potency, µM (titrated, usually from 38.3 µM), without a hit: at the highest dose activity change, negative = inhibition, actives largely listed as inhibitors; AID 624418; 0.13% of 410,000 active; HEK293 cAMP-luciferase reporter cells, luminescence, 24 h;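 also: loss of luciferase light is scored as toxicity; % is scaled to controls: 0 for no effect and ±100 for the full control effect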
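Seeding density was 200 cells/uL; after overnight-length (12 h) culture, 23 nL compounds went on for 24 h at 37 °C. Readout used a luciferase detection reagent, luminescence taken after 12 min at room temperature.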
An asterisk follows results filed as active; ? = inconclusive; . = no result given. The list is not random: actives were taken first. Their share in the collection is about 1.7%. Calls follow the shape of the dose curve; as a rule, active = well fitted curve in the direction sought with a large enough effect; inconclusive = small, poorly fitted or top-dose-only effect, or another doubt; inactive = no such curve, though single readings can be large; an effect the other way counts as inactive or inconclusive. Potency is read from the fitted curve at half-maximal effect.

SMILES | GLP-1R agonist | GLP-1R inv ag | HEK293 tox
COc1ccc(CC(=O)NCc2nn(-c3ccccc3)nc2C)cc1OC | -2% | 12% | 10%
CCN(C(=O)c1ccccc1F)c1nc(-c2ccc(OC)cc2)cs1 | -1% | ? | -6%
CC(C)CC(=O)NC(c1ccccc1Cl)c1c(O)ccc2ccccc12 (stereo not drawn) | -5% | 8.9µM* | -33%
CNc1nc(N)c(C(=O)C23CC4CC(CC(C4)C2)C3)s1 | 6% | 5.6µM* | -27%
CC1=NN(C(N)=S)C(=O)C1N=Nc1ccccc1O (stereo not drawn) | -2% | -6% | 1%
O=C(NCc1ccc(F)cc1)C1CCCN(c2nc3ccsc3c(=O)s2)C1 (stereo not drawn) | -5% | 16% | 4%
Cc1cccc2sc(N(Cc3cccnc3)C(=O)c3cccs3)nc12 | . | -21% | -3%
CN(C)CCCNC(=O)c1ccccn1 | -4% | 7% | -3%
CCN(CC)S(=O)(=O)c1ccc2oc(SCc3ccc(F)cc3)nc2c1 | 7% | 11µM* | -1%
COc1ccc(Cn2c(C3CCCCC3)nc3c(c(=O)c4ccccc4n3C)c2=O)cc1 | 2% | -18% | -21%
Cc1ccc([C@@H]2CC=C(C(=O)O)[C@H](c3ccc(Cl)cc3)N2S(=O)(=O)c2ccc(C)cc2)cc1 | -5% | ? | -13%
COC(=O)C1=C(C)N(c2ccc(OC)cc2)C(C)=C(C(=O)OC)C1c1ccccc1 | -2% | 8.9µM* | -9%
CCOC(=O)c1ccc(N2C(=O)c3n[nH]c(-c4ccco4)c3C2c2ccccc2OC)cc1 (stereo not drawn) | -5% | ? | ?
COC(=O)[C@H](C)N(Cc1ccc(Cl)c(Cl)c1)S(=O)(=O)CCNC1CCCC1 | -4% | 13µM* | -2%
CCN1C(=O)[C@H]2[C@@H](c3ccc(-c4ccc5c(c4)OCO5)cc3)N[C@@](Cc3ccccc3)(C(=O)OC)[C@H]2C1=O | 12% | -25% | 6%
CCOC(=O)c1ccc(S(=O)(=O)N2CC(=O)Nc3ccccc32)cc1 | 6% | -9% | 4%
Cc1cc(S(=O)(=O)N2CCN(c3ccc(F)cc3)CC2)c(C)s1 | 7% | 10µM* | 12%
OCc1cccc(-c2cnc3c(Nc4cccc(OC(F)(F)C(F)F)c4)nccn23)c1 | -22% | 13µM* | -19%
COc1cc(/C=N/N=C2/C(=O)Nc3ccccc32)ccc1O | 6% | 86% | ?
Cc1ccc(Nc2nnc(SCC(=O)Nc3cccc(S(=O)(=O)N4CCCCC4)c3)s2)cc1 | -2% | ? | -10%
CN(C)CCOC1c2ccccc2CCc2ccc3ccccc3c21 (stereo not drawn) | 2% | 5.6µM* | ?
Cc1cccc(-c2nnc(SCC(=O)c3ccc(O)cc3O)n2C)c1 | 8% | 5% | 5%
CC(=O)C(Sc1nc(-c2ccccc2Cl)nc2c1c(=O)n(C)c(=O)n2C)C(=O)N(C)C (stereo not drawn) | . | 4% | -6%
CCOc1ccc(N(CC)C(=O)CCc2nc(-c3ccccc3F)no2)cc1 | . | ? | -8%
CC1(C)Cc2c(sc(N)c2C#N)C(C)(C)N1 | 9% | 4% | -8%
SMILES | GLP-1R agonist | GLP-1R inv ag | HEK293 tox
Cc1nn(Cc2c(Cl)cccc2Cl)c(C)c1NC(=O)CCCn1nc([N+](=O)[O-])c(Cl)c1C | 9% | 2.5µM* | -3%
CCCCCCNC(=O)c1cccc(-c2ccc(C)c3ccccc23)n1 | 9% | 11µM* | 0%
CN1C2CCC1CC(NC(=O)CSCc1ccc(Cl)cc1Cl)C2 (stereo not drawn) | 6% | 7.1µM* | 4%
O=S(=O)(Nc1cccc(-c2ccc(N3CCCCCC3)nn2)c1)c1ccccc1Cl | 14% | 5µM* | -22%
O=C(CSc1nc2ccc(Nc3nc(N4CCCC4)nc(N4CCCC4)n3)cc2s1)NCc1ccco1 | 5% | 8% | 3%
CCC(Oc1ccccc1)C(=O)Nc1cc(-c2ccccc2OC)nn1-c1ccccc1 (stereo not drawn) | . | 4.5µM* | 8%
COCCn1c(C23CC4CC(CC(C4)C2)C3)n[nH]c1=S | -13% | ? | ?
COc1ccc(-c2n(CC(=O)OC3CC(C)CCC3C(C)C)c3ccccc3[n+]2C)cc1 (stereo not drawn) | -1% | 7.1µM* | ?
O=C(CSc1ccccc1)NNC(=O)c1ccncc1 | 3% | 9% | 1%
COc1ccc(N(Cc2cccs2)C(=O)COc2ccc([N+](=O)[O-])cc2)cc1 | . | ? | 3%
CC(/C=N/NC(=O)c1nnn(-c2nonc2N)c1CN(C)C)=C\c1ccco1 | -1% | 9% | -1%
COc1ccc(/C=C/c2ccc3c(Br)ccc(O)c3n2)cc1 | 8% | 0% | -3%
O=C(C[C@H]1C[C@H](C(=O)N2CCCCC2)[C@@]2(CCc3ccccc3)c3[nH]c4cc(-c5ccco5)ccc4c3CCN2C1=O)NCc1ccco1 | -2% | 8.9µM* | -7%
O=C(NCC(c1ccco1)S(=O)(=O)c1cccs1)c1ccc(F)c(F)c1 (stereo not drawn) | . | -6% | -10%
CCCCNc1c(-c2ccc(-c3ccc(OC)cc3)c(OC)c2)nc2ccccn12 | -10% | ? | -9%
CCOc1ccc(-c2ccc(SC)nn2)cc1 | -2% | 2.2µM* | -2%
FC(F)(F)c1cccc(N2CCN(C(=S)NC3CCCCC3)CC2)c1 | -1% | ? | -29%
O=C(NCc1ccccc1Cl)c1ccc(Cn2c(=O)c3cccn3c3cccnc32)cc1 | . | 6% | 7%
COc1ccccc1CN(C)C[C@H]1OCc2cnnn2CCCC(=O)N([C@@H](C)CO)C[C@@H]1C | 0% | 10% | -8%
O=C(N/N=C/c1cc([N+](=O)[O-])ccc1N1CCCCCC1)c1ccccn1 | 4% | -28% | -16%
NNc1ccc2c(C(F)(F)F)cc(C(F)(F)F)nc2n1 | 12% | 27% | -17%
CN(C)c1cccc(C(=O)Nc2nc3ccccc3[nH]2)c1 | -5% | 3.5µM* | 2%
COc1ccccc1NC(=O)CCN1CCC(C(N)=O)CC1 | . | -4% | 1%
CCOc1ccc(NC(=O)c2cnccn2)cc1 | -1% | ? | -12%
CCN1CCN(C(=O)c2cnn3c(C(F)F)cc(-c4ccc(C)cc4)nc23)CC1 | 9% | ? | 6%
CC(=O)N1CCN(CC(=O)Nc2c(Cl)ccc(C)c2Cl)CC1 | 11% | 24% | 5%
Cc1ccc(NC(=S)N=Nc2c(O)n(C)c3ccc(S(=O)(=O)N4CCOCC4)cc23)cc1 | 9% | -7% | 0.63µM*
CC(=O)Oc1ccc(C(=O)Nc2ccc(S(=O)(=O)NCC3CCCO3)cc2)cc1 (stereo not drawn) | 0% | -26% | -4%
CCOCCCn1c(SCC(=O)Nc2ccc(C(C)C)cc2)nc2c(sc3ccccc32)c1=O | . | 2% | 22%
Cn1c(SCC(=O)N2CCN(c3ccccc3)CC2)nnc1-c1c[nH]c2ccccc12 | -1% | ? | -11%
